Results on 67 compounds are retold here after PubChem BioAssay AID1117362 (Southern Research Institute, 2015).

Among all 3,600 compounds or so, about 100 (2.8%) were called active.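 How the source made its calls: active means inhibition above 30% at one or more concentrations, seen consistently on every test date; inconclusive means results that disagree between repeat test dates; inactive means the rest.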 Only a sample is shown.

Broadly, the IC50 is the midpoint of a concentration-inhibition curve.

This assay is described as follows: GST-antibody interaction or FRET quenching – biochemical, TR-FRET, artefact control for Vif-APOBEC3G degradation inhibitor project, dose response (AID 1117362).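 Further: biotinylated GST protein used in place of GST-Vif 1-94 and biotin-A3G peptide; detects fluorescence quenchers or blockers of GST binding to anti-GST antibody.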 Conditions: TR-FRET counter screen, biotin-GST/anti-GST signal; series mostly up to 100 µM. Background: Time-resolved FRET reads energy transfer from a long-lived donor to a nearby acceptor.
Take `CCOc1ccc(NCC2CCOC(C)(C)C2)cc1` (configuration not stated): the IC50 result is “inactive”.
In the case of `Cn1nc(-c2ccc(Cl)cc2)c2cc(C(=O)N3CCN(c4ccccc4)CC3)sc21`, the IC50 result was “inactive”.
As for `Cc1cc(C(=O)CSc2nnc(-c3ccccc3)n2Cc2ccc3c(c2)OCO3)c(C)n1C`, the IC50 entry was “inactive”.
`CNC(=O)[C@@H]1C[C@H]1[C@@H](NC(=O)OCc1ccccc1)c1ccccc1`: the IC50 entry is “inactive”.
Regarding `COCCCNC(=O)/C(C#N)=C/c1ccc(OCC(=O)O)c(OC)c1`, the IC50 entry is “inactive”.
`CC(=C/c1ccco1)/C=N/NC(=O)Cc1cccn1C`: the IC50 entry was “inactive”.
With `O=C(Nc1ccccc1)C1=C(O)CC(c2ccco2)CC1=Nc1ccccc1` (configuration not stated), the IC50 entry is “inactive”.
As to `Cc1ccc(/C=C/C(=O)Nc2cccc(S(=O)(=O)N3CCOCC3)c2)o1`, the IC50 entry was “inactive”.
Take `O=C(O)CCCCC1CCSS1` (configuration not stated): the IC50 entry is “inactive”.
For the compound `O=C1CC(Nc2ccc(N3CCOCC3)cc2)C(=O)N1c1ccccc1F` (configuration not stated), the IC50 result is “inactive”.
Turning to `CCOC(=O)c1cc2cc(F)ccc2nc1C`, the IC50 result is “inactive”.
For the compound `CCOc1cccc(CNCCNC(=O)c2nonc2N)c1`, the IC50 result is “inactive”.
As to `Cc1ccc(N(CC(=O)NCCSCc2ccco2)S(=O)(=O)c2ccc(F)cc2)cc1`, the IC50 result was “inactive”.
Take `COc1ccccc1NC(=O)CSc1nnc(Cc2cc(=O)[nH]c(=O)[nH]2)n1-c1ccccc1`: the IC50 result is “inactive”.
As for `CC(=O)C1=C(C)NC(C)=C(C(C)=O)C1c1cccs1`, the IC50 entry was “inactive”.
The value for `COC(=O)C1=C(N)OC2=C(C(=O)CCC2)C1c1cccs1` (configuration not stated) was “inactive”; that for `COc1ccc(C2=CC(c3ccc(Cl)cc3)n3cnnc3N2)cc1OC` (configuration not stated) was “inactive”; that for `C=CC(=O)N1C/C(=C/c2ccc(F)cc2)C(=O)/C(=C\c2ccc(F)cc2)C1` was “inactive”.
Consider `COC(=O)CSc1nnc(CNC(=O)Cc2ccccc2)n1C`, for which the IC50 entry is “inactive”.
As for `COc1cccc(-n2c(Cc3cc(=O)[nH]c(=O)[nH]3)nnc2SCC(=O)NC2CCCC2)c1`, the IC50 entry was “inactive”.
As to `N#CC1=C(N)OC2=C(CCC/C2=C/c2ccoc2)C1c1ccoc1` (configuration not stated), the IC50 entry was “inactive”.
Regarding `Cc1ccc(-n2c(C)cc(C(=O)OCC(=O)N(CC(C)C)C3CCS(=O)(=O)C3)c2C)cc1` (configuration not stated), the IC50 result was “inactive”.
Consider `O=C(OC1CCCCC1)c1ccc2c(c1)C1C=CCC1C(C(=O)O)N2` (configuration not stated), for which the IC50 entry is “inactive”.
As to `Cc1cc(C(=O)O)ccc1-n1c(C)ccc1C`, the IC50 entry was “inactive”.
Consider `Cc1cc(S(=O)(=O)N(Cc2ccccn2)Cc2ccco2)ccc1-n1cnnn1`, for which the IC50 result was “inactive”.
In the case of `CCOc1ccc(-n2c(Cc3cc(=O)[nH]c(=O)[nH]3)nnc2SCC(N)=O)cc1`, the IC50 result is “inactive”.
The value for `O=S(=O)(Nc1nccs1)c1ccc(Nc2nnc(-c3ccccc3)c3ccccc23)cc1` was “inactive”.
With `Cc1ccc(NC(=O)CN(C)C(=O)c2cccc(-n3cccc3)c2)cc1`, the IC50 entry is “inactive”.
`COCCNC(=O)c1ccc(CS(=O)(=O)c2c(Cl)cccc2Cl)o1`: the IC50 entry was “inactive”.
The value for `COc1ccc(NC(=O)/C(C#N)=C\c2ccc(Br)o2)cc1` was “inactive”.
On to `O=C(NC1CCC(C(=O)O)CC1)OCc1ccccc1` (configuration not stated), for which the IC50 entry was “inactive”.
Consider `Cn1cccc1C(=O)NC(=O)COC(=O)CC12CC3CC(CC(Br)(C3)C1)C2`, for which the IC50 result is “inactive”.
In the case of `CCNc1ccc(Br)cc(C(=O)/C=C/c2ccc3c(c2)OCO3)c1=O`, the IC50 result is “inactive”.
Turning to `CCc1cc(=O)n2[nH]c(C)c(-c3ccccc3OC)c2n1`, the IC50 result is “inactive”.
As for `Clc1ccc(OCc2nn3c(-c4ccco4)nnc3s2)c(Cl)c1`, the IC50 entry was “inactive”.
Then `Cc1nc2cc(N=NC3=C(O)CCCC3=O)ccc2s1`, with “inactive”; and `CC/C(=C\C(=O)c1ccncc1)Nc1ccc(O)cc1`, with “inactive”.
`CCc1ccc(CC)c(S(=O)(=O)Nc2ccc(C(=O)O)c(O)c2)c1`: the IC50 entry was “inactive”.
Then `CCCN1C(=O)S/C(=C\c2ccc(N3CCOCC3)cc2C)C1=O`, with “inactive”; and `CCOC(=O)C1CCN(C(=O)COc2ccc(S(=O)(=O)NC(C)C)cc2)CC1`, with “inactive”.
Consider `COC(C(=O)C(O)C(C)O)C1Cc2cc3cc(OC4CC(OC5CC(O)C(O)C(C)O5)C(O)C(C)O4)c(C)c(O)c3c(O)c2C(=O)C1OC1CC(OC2CC(OC3CC(O)C(OC)C(C)O3)C(O)C(C)O2)C(O)C(C)O1` (configuration not stated), for which the IC50 entry is “inactive”.
Then `CCc1c(C)sc(NC(=O)c2cc(-c3ccco3)on2)c1C#N`, with “inactive”.
The value for `C/C(=N\Nc1ccc(Cl)c(C(=O)O)c1)c1ccc[nH]1` was “inactive”; that for `O=c1oc(/C=C/c2ccco2)nc2sc3c(c12)CCC3` was “inactive”; that for `CN(C)C(=O)c1nc2ccc(Cl)cn2c1CN1CCCC(OCc2ccccc2)C1` (configuration not stated) was “inactive”.
The value for `CC(=O)OC1COC(n2ccc3ccccc32)C(OC(C)=O)C1OC(C)=O` (configuration not stated) was “inactive”; that for `O=C(c1cc2n(n1)C(C(F)(F)F)CC(c1ccco1)N2)N1CCc2ccccc2C1` (configuration not stated) was “inactive”.
Regarding `O=C(NC1CCCC1)C(c1ccco1)N(Cc1ccccc1)C(=O)c1csnn1` (configuration not stated), the IC50 result was “inactive”.
In the case of `N#C/C(=C\c1ccc([N+](=O)[O-])o1)C(=O)Nc1ccc(F)cc1`, the IC50 entry was “inactive”.
Take `O=C1NC(c2ccc(Br)cc2)=N/C1=C/c1ccco1`: the IC50 result is “inactive”.
Take `CC(C)(C)OC(=O)N(Cc1ccccc1)Cc1cccc(OCc2cccc(NC(=O)c3ccccc3)c2)c1`: the IC50 result is “inactive”.
Then `O=C(NCCc1c[nH]c2ccccc12)c1ccc(S(=O)(=O)NCc2ccco2)cc1`, with “inactive”; and `CCOC(=O)C1=C(c2ccccc2)N=c2s/c(=C\c3ccco3)c(=O)n2C1c1cccs1` (configuration not stated), with “inactive”.
Consider `O=C(c1ccco1)N1CCN(C(c2ccccn2)c2nnnn2C2CCCC2)CC1` (configuration not stated), for which the IC50 result was “inactive”.
Turning to `S=c1[nH]nc(COc2ccc3c(c2)OCO3)n1-c1ccccc1`, the IC50 entry is “inactive”.
Turning to `CN(C)c1ccc(NC(=O)CSc2nc3ccccc3c(=O)n2C2CCCCC2)cc1`, the IC50 entry is “inactive”.
The value for `COc1ccc(Nc2ccc(OC)cc2)cc1` was “inactive”.
In the case of `Cc1ccc(N2C(=O)/C(=C\c3ccco3)SC2=S)cc1`, the IC50 entry was “inactive”.
The value for `O=C(Nc1ccccc1N1CCCC1)c1ccc(Br)o1` was “inactive”; that for `CCc1ccc2nc(N3CCN(C)CC3)c(C#N)cc2c1` was “inactive”; that for `Cc1cc(C(=O)CSc2nnnn2C)c(C)n1CCc1ccc(Cl)cc1` was “inactive”.
As to `COc1cccc(C2C(C#N)=C(N)OC3=C2C(=O)CC(c2ccco2)C3)c1OCc1ccc(F)cc1` (configuration not stated), the IC50 entry is “inactive”.
Consider `Cc1cc(C(=O)CSc2nnc(-c3ccco3)o2)c(C)n1Cc1ccco1`, for which the IC50 result is “inactive”.
Regarding `CCCCn1c(=NC(=O)c2cccnc2)c(C#N)cc2c(=O)n3cccc(C)c3nc21`, the IC50 entry is “inactive”.
On to `CN1CCC(N(C)C(=O)COc2ccccc2-c2ccccc2)CC1`, for which the IC50 entry was “inactive”.
`COCCNc1nnc(SC(C)C(=O)Nc2ccc(-c3nc4ccc(C)cc4s3)cc2)s1` (configuration not stated): the IC50 entry was “inactive”.
The value for `C=CCN=c1scc(-c2ccco2)n1/N=C/c1ccc(O)c(O)c1O` was “inactive”.
